The values below come from PubChem BioAssay (NCI).

Test systems include SK-MEL-2 melanoma; EKVX NSCLC; SN12C renal; UO-31 renal; TK-10 renal; ACHN renal; A498 renal; CCRF-CEM leukemia; MOLT-4 leukemia; CAKI-1 renal.
Assay in all cases: NCI-60 one-dose screen, 48 h (100 = growth as untreated, 0 = no growth, -100 = all killed)
Common to all, as to details: 10 µM

About 83,000 compounds went through this panel and 20% of them were active in at least one assay; those are over-represented in the sample as a whole.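 Values shown are percent growth following 48 h exposure of cells in 96-well plates to a single concentration of compound; below 10 was considered active.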 Unmarked numbers belong to inactive results. Activity calls are given as the source filed them.

`Cc1ccc(S(=O)(=O)N(C)CCCCCC(=O)O)cc1`: the growth in the experiment with SK-MEL-2 melanoma is 99.9%; in the experiment with EKVX NSCLC it was 95.9%; with SN12C renal, 106%; with UO-31 renal, 88.3%; with TK-10 renal it was 89.4%; in the experiment on ACHN renal, 102%. The figures for the growth with A498 renal, in the experiment on CCRF-CEM leukemia and in the experiment with MOLT-4 leukemia were 110%, 110% and 95.1%, respectively.
For the compound `COc1cc(-c2nn(-c3cccc(NC(=O)NCCNC(=O)c4cccc(C(F)(F)F)c4)c3)cc2-c2ccncc2)ccc1Cl`, the growth is 21.5% in the experiment on SK-MEL-2 melanoma; 60.1% in the experiment on EKVX NSCLC; 75.2% in the experiment on SN12C renal; 62.1% with UO-31 renal; 90% with TK-10 renal; 48.4% in the experiment on ACHN renal. The growth is 33% in the experiment on A498 renal, 20.6% with CCRF-CEM leukemia and 27.3% with MOLT-4 leukemia.
Take `COc1cc(OC)c2c(=O)c(O)c(-c3ccccc3)oc2c1`: the growth in the experiment on SK-MEL-2 melanoma was 87.3%; in the experiment on EKVX NSCLC it was 83.4%; in the experiment on SN12C renal, 73.3%; with UO-31 renal, 53.8%; with TK-10 renal, 96.8%; in the experiment on ACHN renal it was 68%. Further, the growth was 69.6% with A498 renal, 47.8% in the experiment on CCRF-CEM leukemia and 54.3% with MOLT-4 leukemia.
Regarding `COc1cc(C(=O)n2nc(-c3cc(OC)c(OC)c(OC)c3)nc2N)cc(OC)c1OC`, the growth with SK-MEL-2 melanoma is 91.2%; in the experiment on EKVX NSCLC it was 90.6%; with SN12C renal, 109%; with UO-31 renal, 83.2%; in the experiment with TK-10 renal, 98.1%; with ACHN renal, 95.8%. Besides, the growth with A498 renal is 77.6%; in the experiment with CCRF-CEM leukemia it was 96.7%; in the experiment on MOLT-4 leukemia it was 81.5%.
Turning to `O=C1c2ccccc2C(=O)c2c1ccc(C(Br)Br)c2[N+](=O)[O-]`, the growth in the experiment with SK-MEL-2 melanoma is 77.5%; in the experiment with EKVX NSCLC it was 46.8%; in the experiment on SN12C renal it was 34.4%; in the experiment on UO-31 renal it was 50.6%; with TK-10 renal, 73.2%; in the experiment with ACHN renal it was -16.1% (active). Also, the figures for the growth in the experiment with A498 renal, in the experiment on CCRF-CEM leukemia and with MOLT-4 leukemia were 26.6%, -43.4% (active) and -45.5% (active), respectively.
`CN(C)CCCOc1ccccc1NC1=C(Cl)C(=O)C(Nc2ccccc2OCCCN(C)C)=C(Cl)C1=O`: the growth is -63.8% (active) in the experiment on SK-MEL-2 melanoma; -82% (active) in the experiment with EKVX NSCLC; -86.7% (active) with SN12C renal; -99% (active) with UO-31 renal; -98.3% (active) in the experiment with TK-10 renal; -98% (active) in the experiment on ACHN renal. The growth in the experiment with A498 renal is 65.1%; in the experiment with CCRF-CEM leukemia, -16.5% (active); with MOLT-4 leukemia, -33.8% (active).
Turning to `Cc1c(Cl)cccc1NC(=O)CCCl`, the growth in the experiment with SK-MEL-2 melanoma was 103%; with EKVX NSCLC it was 106%; in the experiment on SN12C renal it was 95.8%; in the experiment on UO-31 renal it was 86.6%; with TK-10 renal, 89.3%; in the experiment on ACHN renal, 108%. The growth in the experiment with A498 renal is 108%; with CCRF-CEM leukemia, 84.7%; in the experiment on MOLT-4 leukemia, 85.3%.
On to `CCOC(=O)c1cc(C(=O)c2cc(OC)c(OC)c(OC)c2)n2c1ccc1c3cccnc3ccc12`, for which the growth is 40.6% in the experiment on SK-MEL-2 melanoma; 93.3% in the experiment with EKVX NSCLC; 78.7% in the experiment on SN12C renal; 69% in the experiment with UO-31 renal; 85.3% in the experiment with TK-10 renal; 76.2% in the experiment with ACHN renal. Further, the growth was 60.6% in the experiment with A498 renal, 62.7% in the experiment with CCRF-CEM leukemia and 31.4% in the experiment on MOLT-4 leukemia.
For `Cc1c2c[n+](C(C)C)ccc2c(C)c2c1[nH]c1ccccc12`, the growth with SK-MEL-2 melanoma was 12.3%; with EKVX NSCLC, 29.4%; in the experiment on SN12C renal, -11.8% (active); in the experiment with UO-31 renal, 72.1%; in the experiment on TK-10 renal, 54%; with ACHN renal, 85.7%. The figures for the growth with CAKI-1 renal and in the experiment with MOLT-4 leukemia were 96% and 14.8%, respectively.
Take `COc1cc2c3c(n([C@@H]4CCOC4)c(=O)c2cc1OC)-c1cc2c(cc1C3=O)OCO2`: the growth is 94% in the experiment on SK-MEL-2 melanoma; 64.2% in the experiment on EKVX NSCLC; 18.3% in the experiment with SN12C renal; 5.77% (active) in the experiment on UO-31 renal; 99.7% in the experiment with TK-10 renal; 0.739% (active) in the experiment with ACHN renal. The results for the growth in the experiment on CAKI-1 renal and in the experiment with MOLT-4 leukemia were 23.2% and 20.4%, respectively.
Turning to `O=C1c2c(c3c4ccccc4n(CCCCCCN4CCOCC4)c3c3[nH]c4ccccc4c23)C(=O)N1O`, the growth in the experiment on SK-MEL-2 melanoma was 110%; in the experiment on EKVX NSCLC, 82.4%; with SN12C renal it was 75.8%; in the experiment on UO-31 renal, 9.13% (active); in the experiment with TK-10 renal, 111%; in the experiment on ACHN renal it was 92.6%. The growth in the experiment on CAKI-1 renal is 96.7%; in the experiment on MOLT-4 leukemia, 66.3%.
With `CCOC(=O)c1cc(C(=O)c2ccc(OC)c(OC)c2)n2ccncc12`, the growth is 96% in the experiment on SK-MEL-2 melanoma; 106% with EKVX NSCLC; 102% in the experiment with SN12C renal; 71.3% in the experiment on UO-31 renal; 123% with TK-10 renal; 88.1% in the experiment with ACHN renal. Also, the growth with A498 renal was 94.6%; in the experiment on CCRF-CEM leukemia it was 101%; with MOLT-4 leukemia, 94.2%.
For `COc1ccc2nc(Cl)c(Cn3nnc(Cc4ccccc4)n3)cc2c1`, the growth is 49.6% in the experiment on SK-MEL-2 melanoma; 24.5% in the experiment with EKVX NSCLC; 57.3% in the experiment on SN12C renal; 14.7% in the experiment with UO-31 renal; 34.9% in the experiment on TK-10 renal; 41.5% with ACHN renal. Moreover, the growth in the experiment on CAKI-1 renal is 43.9%; in the experiment with MOLT-4 leukemia, 10.3%.
As for `CC(=O)Nc1ccc2c(c1)C(=O)c1cccc(C(=O)O)c1-2`, the growth is 115% in the experiment with SK-MEL-2 melanoma; 107% with EKVX NSCLC; 109% with SN12C renal; 111% in the experiment with UO-31 renal; 116% with TK-10 renal; 105% in the experiment on ACHN renal. Besides, the growth is 120% in the experiment with A498 renal, 103% in the experiment on CCRF-CEM leukemia and 107% with MOLT-4 leukemia.
For `CC(=O)Oc1cc(OC(C)=O)c2ccccc2c1OC(C)=O`, the growth with SK-MEL-2 melanoma was 90.5%; with EKVX NSCLC, 97.5%; in the experiment with SN12C renal it was 87.4%; in the experiment with UO-31 renal, 62.6%; in the experiment with TK-10 renal, 150%; with ACHN renal, 84.9%. Besides, the results for the growth with A498 renal, with CCRF-CEM leukemia and in the experiment on MOLT-4 leukemia were 95.2%, 76.7% and 69.5%, respectively.
